S2 tox = cell viability loss in ATXN counter-screen. S2 cells (HEK-293 line with an ATXN2-luciferase reporter) viability, CellTiter-Fluor protease fluorescence, 24 h. Potency, µM (doses to about 56.7 µM), most hits filed as cytotoxic. 400,000 tested, 0.49% active; note: nearly all actives have a fitted effect of over 40% in size
TDP1 cell noCPT = qHTS for Inhibitors of human tyrosyl-DNA phosphodiesterase 1 (TDP1): qHTS in cells in absence of CPT; DT40 Tdp1-/- hTDP1 cells, no CPT, ATP luminescence, 48 h; Potency, µM (top dose mostly 46.2 µM), most hits filed as inhibitors; 420,000 tested, 15% active; note: nearly all actives have a fitted effect of over 55% in size
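A cellular qHTS used chicken DT40 cells lacking endogenous Tdp1 but carrying stably transfected human TDP1. Compounds were applied without camptothecin, and cell growth kinetics were judged by ATP-dependent luminescence after ≥48 hr.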
TGFb inhibitor = blocks TGF-b signaling; AID 588855; Potency, µM (titrated, usually from 46.1 µM), actives largely listed as inhibitors; HepG2 CAGA-GFP TGF-b/SMAD3 reporter, GFP fluorescence, 18 h; TGF-beta stimulated, 500 pg/mL final; 410,000 tested, 1.2% active; note: nearly all actives have a fitted effect of over 65% in size
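Smad-responsive CAGA-GFP expression was quantified in HEPG2 cells exposed to compounds and 500 pg/mL final TGF-beta for 18 h at 37 degrees C; unstimulated wells defined full inhibition.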
DT40 TDP1 CPT = DT40-hTDP1 cell growth loss with CPT. chicken DT40 Tdp1-/-;hTDP1 cells + 20 nM CPT, ATP luminescence, 48 h. Potency, µM (highest dose often 46.2 µM), hits mostly inhibitors. 420,000 tested, 12% active. AID 686979; note: nearly all actives have a fitted effect of over 55% in size
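Chicken DT40 Tdp1-/- cells stably complemented with human TDP1 were seeded at 400 cells/well in medium containing 20 nM camptothecin, exposed to pin-transferred compounds, and grown at 37 °C for at least 48 hr. Viability was read as ATP luminescence.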
ATXN2 expr inh = inhibitors of ATXN2 expression. HEK-293 ATXN2-luciferase reporter, luminescence, 24 h. AID 1745845. 360,000 tested, 0.72% active. Potency, µM (highest dose often 57 µM), actives largely listed as inhibitors; note: nearly all actives have a fitted effect of over 55% in size
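qHTS (up to 57 uM final) was run with 24 h compound exposure of reporter cells at 37 °C. Each well was multiplexed: SteadyGlo luminescence measured ATXN2-luciferase expression after a fluorogenic Gly-Phe-AFC viability readout (25 uM final).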
HepG2 viability = kills HepG2 cells in TGF-b inhibitor counter-screen; HepG2 CAGA-GFP viability, ATP luminescence, 18 h; Potency, µM (highest dose often 46.1 µM), hits mostly cytotoxic; 410,000 tested, 0.76% active; AID 588856
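HepG2 CAGA-GFP cells (1000/well, DMEM with 1% FBS) received compound, then TGF-beta at 500 pg/mL final, and were incubated 18 hours at 37 degrees C. Viability was read by CellTiter-Glo luminescence. Media-only wells were set as complete cell-killing and DMSO as no toxicity.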
Hits are given with their value. An excerpt weighted towards active compounds, which were near 17% of everything screened. Calls come from the whole dose curve; as a rule, active = well fitted curve in the direction sought with a large enough effect; inconclusive = small, poorly fitted or top-dose-only effect, or another doubt; inactive = no such curve, though single readings can be large; an effect the other way counts as inactive or inconclusive.

How did O=C(CNS(=O)(=O)c1ccc(Br)cc1Cl)OCC(=O)c1ccc[nH]1 do in these assays?
S2 tox: inactive; TDP1 cell noCPT: inactive; TGFb inhibitor: inactive; DT40 TDP1 CPT: inactive; ATXN2 expr inh: inactive; HepG2 viability: inactive

What do the screens show for `COc1cccc(O)c1CN1CCC(n2nccc2NC(=O)c2ccc3c(c2)OCO3)CC1`?
S2 tox: inconclusive; TDP1 cell noCPT: inactive; TGFb inhibitor: inactive; DT40 TDP1 CPT: inactive; ATXN2 expr inh: inactive; HepG2 viability: inactive

How did CCOC(=O)[C@@H]1[C@H]2COc3ccccc3[C@@H]2N2C(=O)N(c3ccc(F)cc3)C(=O)[C@@]12C do in these assays?
S2 tox: inactive; TDP1 cell noCPT: inactive; TGFb inhibitor: inactive; DT40 TDP1 CPT: inactive; ATXN2 expr inh: inactive; HepG2 viability: inactive

What do the screens show for `COc1ccccc1Nc1c2c(nc3ccc(NC(=O)c4cccc(F)c4)cc13)CCCC2`?
TDP1 cell noCPT: 2.6µM; TGFb inhibitor: inconclusive; DT40 TDP1 CPT: 5.8µM; HepG2 viability: inactive

What do the screens show for `C=CCOC(=O)C(C#N)c1nc2ccccc2nc1N1CCN(Cc2ccccc2)CC1` (stereo unspecified)?
S2 tox: inactive; TDP1 cell noCPT: 23.1µM; TGFb inhibitor: inactive; DT40 TDP1 CPT: inconclusive; ATXN2 expr inh: inactive; HepG2 viability: inactive

How did NC(=O)c1ccc(NC(=O)CN2C(=O)NC(c3ccccc3)(c3ccccc3)C2=O)cc1 do in these assays?
S2 tox: inactive; TDP1 cell noCPT: inactive; TGFb inhibitor: inactive; DT40 TDP1 CPT: inactive; HepG2 viability: inactive

Results for CC(NC(=O)C(c1ccccc1)c1ccccc1)c1ccccc1 (stereo unspecified) ?
S2 tox: inactive; TDP1 cell noCPT: inactive; TGFb inhibitor: inactive; DT40 TDP1 CPT: inactive; ATXN2 expr inh: inactive; HepG2 viability: inactive

Results for O=C(c1cccs1)N1CCN(c2ncc(C(F)(F)F)cc2Cl)CC1 ?
S2 tox: inactive; TDP1 cell noCPT: inconclusive; TGFb inhibitor: inactive; DT40 TDP1 CPT: inconclusive; ATXN2 expr inh: inactive; HepG2 viability: inactive

Results for OCc1ccc2c(c1)c(-c1ccc3c(c1)OCCO3)c(-c1ccccc1)n2-c1ccccc1 ?
S2 tox: inconclusive; TDP1 cell noCPT: 23µM; TGFb inhibitor: 20µM; DT40 TDP1 CPT: 18µM; ATXN2 expr inh: inconclusive; HepG2 viability: inactive

Results for CCc1cccc(C)c1NC(=O)CCCN1C(=O)CN(C)C1=O ?
S2 tox: inactive; TDP1 cell noCPT: inactive; TGFb inhibitor: inconclusive; DT40 TDP1 CPT: inactive; ATXN2 expr inh: inactive; HepG2 viability: inactive

Results for COc1cc(/C=C2\SC(N3CCCCC3)=NC2=O)cc(OC)c1OC ?
S2 tox: inactive; TDP1 cell noCPT: 11.6µM; TGFb inhibitor: inactive; DT40 TDP1 CPT: 20.6µM; ATXN2 expr inh: inactive; HepG2 viability: inactive

How did O=C1C=C(NCc2ccc3c(c2)OCO3)CC(c2ccccc2)C1 (stereo unspecified) do in these assays?
S2 tox: inconclusive; TDP1 cell noCPT: 18µM; TGFb inhibitor: inactive; DT40 TDP1 CPT: inconclusive; ATXN2 expr inh: inactive; HepG2 viability: inactive

What do the screens show for `Cc1ccc(C)n1-c1ccc(C(=O)NN)cc1`?
S2 tox: inactive; TDP1 cell noCPT: 21µM; TGFb inhibitor: inactive; DT40 TDP1 CPT: 7.3µM; ATXN2 expr inh: inactive; HepG2 viability: inactive

Results for Cc1ccc(-c2ccc(CN3C(C(C)C)C(=O)N(Cc4cn(CC5CCCCC5)nn4)CCS3(=O)=O)cc2)cc1 (stereo unspecified) ?
S2 tox: inconclusive; TDP1 cell noCPT: 8.2µM; TGFb inhibitor: inconclusive; DT40 TDP1 CPT: 12µM; ATXN2 expr inh: inactive; HepG2 viability: inactive

Results for CCc1ccc(O)c(C(=O)c2cnc3cc(-c4ccc(C)cc4)nn3c2)c1 ?
S2 tox: inconclusive; TDP1 cell noCPT: inactive; TGFb inhibitor: inactive; DT40 TDP1 CPT: inconclusive; ATXN2 expr inh: inactive; HepG2 viability: inactive

What do the screens show for `CCc1ccccc1NC(=O)Cn1ccn(-c2cc(C)cc(C)c2)c(=O)c1=O`?
TDP1 cell noCPT: inactive; TGFb inhibitor: inactive; DT40 TDP1 CPT: inactive; HepG2 viability: inactive

How did Cc1ccc2c(c1)CCCN2C(=O)c1cc2ccccc2oc1=O do in these assays?
S2 tox: inactive; TDP1 cell noCPT: inactive; TGFb inhibitor: inactive; DT40 TDP1 CPT: inactive; ATXN2 expr inh: inactive; HepG2 viability: inactive

How did CC(/C=C/c1ccc(O)cc1)=NNc1ccccc1 do in these assays?
S2 tox: inactive; TDP1 cell noCPT: inconclusive; TGFb inhibitor: inactive; DT40 TDP1 CPT: inconclusive; ATXN2 expr inh: inactive; HepG2 viability: inactive

How did COc1ccc(O)c(/C=N/NC(=O)CCC(=O)Nc2ccc(F)cc2)c1 do in these assays?
TDP1 cell noCPT: inconclusive; TGFb inhibitor: inactive; DT40 TDP1 CPT: inconclusive; ATXN2 expr inh: inactive; HepG2 viability: inactive

What do the screens show for `Cc1cc(/C=N/NC(=O)c2ccncc2)c(C)n1-c1ccccc1`?
S2 tox: inactive; TDP1 cell noCPT: inactive; TGFb inhibitor: inactive; DT40 TDP1 CPT: inactive; HepG2 viability: inactive

Results for CC(C)(C)OC(=O)C[C@H]1C/C=C\C[C@@H](CC(=O)N(CCO)Cc2ccccc2)C(=O)N2CCC[C@H]2COC1=O ?
S2 tox: inactive; TDP1 cell noCPT: inconclusive; TGFb inhibitor: inconclusive; DT40 TDP1 CPT: 18.4µM; ATXN2 expr inh: inactive; HepG2 viability: inactive

What do the screens show for `Cc1ccc(S(=O)(=O)N2CCCCC2)cc1NCC(=O)Nc1ccc(Br)cc1F`?
S2 tox: inconclusive; TDP1 cell noCPT: 3.66µM; TGFb inhibitor: inconclusive; DT40 TDP1 CPT: 4.61µM; HepG2 viability: inactive

What do the screens show for `Cc1ccc(/C=N/N2C(=S)SC(C)(C)C2N(O)C(=O)Nc2ccc([N+](=O)[O-])cc2)cc1` (stereo unspecified)?
S2 tox: inactive; TDP1 cell noCPT: 18µM; TGFb inhibitor: inconclusive; DT40 TDP1 CPT: inconclusive; ATXN2 expr inh: inactive; HepG2 viability: inactive

Results for Cc1ccc(NS(=O)(=O)c2ccc3c(c2)NC(=O)CCS3)c(C)c1 ?
S2 tox: inactive; TDP1 cell noCPT: inconclusive; TGFb inhibitor: inactive; DT40 TDP1 CPT: 23µM; ATXN2 expr inh: inactive; HepG2 viability: inactive

How did CCN1C(=O)c2ccccc2S(=O)c2ccc(C(=O)N3CCCCCC3)cc21 (stereo unspecified) do in these assays?
S2 tox: inactive; TDP1 cell noCPT: inconclusive; TGFb inhibitor: inactive; DT40 TDP1 CPT: inconclusive; ATXN2 expr inh: inactive; HepG2 viability: inactive

Results for CC(=O)Nc1cccc(-c2cc(NC(C)=O)c3ncc(-c4cccc(C(C)=O)c4)n3c2)c1 ?
S2 tox: inactive; TDP1 cell noCPT: 10µM; TGFb inhibitor: inactive; DT40 TDP1 CPT: 23µM; ATXN2 expr inh: inactive; HepG2 viability: inactive

Screening data from PubChem BioAssay.
